Measurements from the supplement of paper PMC7156485.
± gives the standard deviation of the averaged measurements.

What was measured:
Conditions in all cases: concentration: 10 µM; 24 h
HCC1569 [1] = test: cell number relative to DMSO (% of DMSO); higher = more cells (less growth inhibition / toxicity)
In short: (§1)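 H1.0 nuclear intensity or cell number is stated as percent of the plate control, based on the median of replicates, and HCC1569 values were smoothed for positional effects. These came from HCC1569 and TDF cells treated with compounds at 10 µM for 24 h at 37 °C in triplicate, then fixed in 3.7% formaldehyde and stained with a rabbit anti-H1.0 antibody, an AlexaFluor 647 secondary and DAPI.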

TDF [2] = test: as above
In short: as §1

TDF [3] = test: H1.0 immunofluorescence intensity relative to DMSO (% of DMSO); higher = stronger H1.0 induction, active = 120 or more
In short: as §1

HCC1569 [4] = test: H1.0 immunofluorescence intensity relative to DMSO (% of DMSO); higher = stronger H1.0 induction, active = 140 or more
In short: as §1
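For H1.0 immunofluorescence intensity relative to DMSO in this document: TDF is a line of transformed human dermal fibroblasts of mesenchymal origin.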
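For cell number relative to DMSO in this document: TDF denotes transformed human dermal fibroblasts of mesenchymal origin.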

Compound | cell number (HCC1569 [1]) | cell number (TDF [2]) | H1.0 immunofluorescence intensity (TDF [3]) | H1.0 immunofluorescence intensity (HCC1569 [4])
O=C(Nc1nc2ccc(NC(=O)C34CC5CC(CC(C5)C3)C4)cc2s1)c1ccccc1 | 45 | 20.4 | 170 (active) | 146 (active)
Br.Br.N=C(N)SCCc1cnc[nH]1 [Imetit dihydrobromide] | 103 | 103 | 94.8 (inactive) | 80.5 (inactive)
CCN(CC)CCNC(=O)c1cc(Cl)c(N)cc1OC.Cl [Metoclopramide hydrochloride] | 107 | 106 | 94.3 (inactive) | 87.4 (inactive)
CCCCCC(O)C=CC1C(O)CC(O)C1CC(=O)CCC(=O)O (stereo not given) [2,3-Dinor-6-keto-prostaglandin F1a] | 103 | 114 | 88.8 (inactive) | 101 (inactive)
CCn1nc(C(=O)O)c(=O)c2cc3c(cc21)OCO3 [Cinoxacin] | 97.6 | 105 | 95.7 (inactive) | 97.5 (inactive)
O=c1cc(O)cc(C=Cc2ccc(O)c(O)c2)o1 [Hispidin] | 97.3 | 94.8 | 97 (inactive) | 108 (inactive)
CCCCC=CCCCCCCCCC(=O)O [10(Z)-Pentadecenoic acid] | 101 | 102 | 103 (inactive) | 104 (inactive)
CC1=NC(=NNc2cc(S(=O)(=O)[O-])c3cc([N+](=O)[O-])cc(S(=O)(=O)[O-])c3c2)C(COP(=O)([O-])[O-])=C(C=O)C1=O.[Na+].[Na+].[Na+].[Na+] [PPNDS tetrasodium] | 104 | 115 | 91 (inactive) | 100 (inactive)
CC[N+](CC)(CC)CCOc1cccc(OCC[N+](CC)(CC)CC)c1OCC[N+](CC)(CC)CC [Gallamine] | 101 | 107 | 93.8 (inactive) | 104 (inactive)
CCCCN1CCCCC1C(=O)Nc1c(C)cccc1C (stereo not given) [Bupivacaine] | 97.9 | 108 | 101 (inactive) | 120 (inactive)
Cc1nc2c([nH]1)c(=O)n(C)c(=O)n2Cc1ccco1 [Furafylline] | 103 ± 5.7 | 107 ± 11 | 94.5 (inactive) | 103 (inactive)
CCCCCC=CCC=CCCCCCCCC(=O)O [Linoleic acid] | 102 | 101 | 105 (inactive) | 99.3 (inactive)
NC(=O)N1c2ccccc2C=Cc2ccccc21 [Carbamazepine] | 101 ± 6.6 | 111 ± 1.5 | 92.6 (inactive) | 97 (inactive)
Cl.O=C(CCCN1CCC(O)(c2cccc(C(F)(F)F)c2)CC1)c1ccc(F)cc1 [Trifluperidol hydrochloride] | 101 | 111 | 98.4 (inactive) | 105 (inactive)
CC(=O)Nc1ccc(CC(=O)O)cc1 [Actarit] | 100 | 103 | 97.2 (inactive) | 96.5 (inactive)
CN1CCN(C2=Nc3ccccc3Oc3ccc(Cl)cc32)CC1.O=C(O)CCC(=O)O [Loxapine succinate] | 101 | 94.3 | 95.8 (inactive) | 110 (inactive)
CNCCC(Oc1ccc(C(F)(F)F)cc1)c1ccccc1 (stereo not given) [Fluoxetine] | 99.3 | 94.1 | 100 (inactive) | 135 (inactive)
COC1C=CC=C(C)C(=O)NC2=CC(=O)C=C(C2=O)C(OC)C(C)CC(OC)C(OC)C(C)C=C(C)C1OC(N)=O (stereo not given) [Herbimycin A, Streptomyces sp.] | 62.4 | 54.7 | 88.3 (inactive) | 180 (active)
Cc1cc(NC(=O)CS(=O)(=O)c2cn(Cc3cc(Br)ccc3F)c3ccccc23)no1 | 82.5 | 99.6 | 90 (inactive) | 151 (active)
CNCC(O)c1ccc(O)c(O)c1.O=C(O)C(O)C(O)C(=O)O [L-(+)-Epinephrine tartrate] | 104 | 97 | 93.2 (inactive) | 106 (inactive)
CC(=O)OCC1(O)CC23CCC4c5ccoc5CCC4(C)C2CCC1C3 (stereo not given) [Cafestol acetate] | 103 | 98.6 | 97.6 (inactive) | 98.4 (inactive)
O=C1NC(=O)C(c2ccccc2[N+](=O)[O-])=C1Nc1ccc(O)c(Cl)c1 | 96.8 | 107 | 97.8 (inactive) | 111 (inactive)
COc1ccc(/C=C\c2cc(OC)c(OC)c(OC)c2)cc1O [2-methoxy-5-[(Z)-2-(3,4,5-trimethoxyphenyl)ethenyl]phenol] | 61.6 | 11.5 | 179 (active) | 162 (active)
Nc1c2c(nc3ccccc13)CCCC2 [Tacrine] | 102 | 97.1 | 95.7 (inactive) | 109 (inactive)
O=C1NC(=O)C(=Cc2ccc3c(c2)OC(F)(F)O3)S1 [PI 3-KbInhibitor II] | 100 | 96.8 | 103 (inactive) | 112 (inactive)
